# Pf growth 48h – inhibits P. falciparum growth in the first generation, 48 h. AID 504832. Potency, µM (series often up to 28.7 µM), hits mostly inhibitors. hit rate 5.9% among 310,000. P. falciparum luciferase growth in erythrocytes, 48 h
#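 Read-out is firefly luciferase luminescence from an integrated reporter in P. falciparum, so falling signal marks reduced parasite growth. Infected erythrocytes were at 2% hematocrit and 0.1% parasitemia (final) in Albumax-supplemented RPMI 1640.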
# Pf growth 96h – inhibits malaria parasite growth, 96 h | hit rate 6.9% among 320,000 | Potency, µM (titrated, usually from 28.7 µM), most hits filed as inhibitors | AID 504834 | P. falciparum luciferase reporter growth, 96 h
#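 Compounds incubated with erythrocytes infected by luciferase-expressing P. falciparum (2% hematocrit, 0.05% parasitemia final) for 96 hours, 37 C in 5% CO2. Growth inhibition scored as decreased luciferase luminescence.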
# AMA1 RON2 block – inhibitors of Plasmodium falciparum AMA1-RON2 interaction. AID 720542. hit rate 0.2% among 360,000. Potency, µM (doses to about 58.2 µM), hits mostly inhibitors. AlphaScreen AMA1-biotinylated RON2 peptide binding; note: nearly all actives have a fitted effect of over 45% in size
#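 AMA1 (3D7) with his tag at 25 nM final met compounds first, then biotinylated RON2 peptide at 25 nM; detection used donor plus acceptor beads, 10 µg/mL apiece, read by AlphaScreen after 30 min at room temperature.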
# HCV inhibitor – blocks hepatitis C virus | Huh7.5.1 HCVcc-Cre infection, luciferase reporter, 44 h | Potency, µM (doses to about 41.8 µM), usual class: inhibitors | hit rate 3.4% among 340,000 | AID 651820
#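 Reporter virus HCVcc-Cre (~0.5 moi) infects cells exposed to compound; seeding density 1,000 cells/well with 4 h settling beforehand. Luminescence, 15 sec read, taken 44 h post-infection following a 15 min RT substrate incubation.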
# SARS PLpro yeast – SARS-CoV PLP inhibition in yeast; S. cerevisiae expressing SARS-CoV PLpro, growth rescue; Potency, µM (titrated, usually from 32.9 µM), most hits filed as activators; hit rate 0.19% among 330,000; AID 485353; calls by dose curve; note: nearly all actives have a fitted effect of over 55% in size
# NS1 function inh – inhibitors of influenza NS1 protein function; Potency, µM (doses to about 46.1 µM); hit rate 0.4% among 270,000; AID 2326; calls by dose curve; note: actives are rising curves; nearly all actives have a fitted effect of over 50% in size
#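 Read-out: OD600 growth recovery of NS1-expressing budding yeast. Cells grown overnight at 30C in -URA glucose medium, washed, resuspended and diluted 1:100 in 2% galactose assay medium, pH 6.0. Same strain lacking NS1 served as positive control.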
# A number is an active result; - = inactive; ? = inconclusive; . = no result given; [ ] = dose if it differs, or a comment. The list is not random: actives were taken first. Their share in the collection is about 12%. Unless noted, calls come from the whole dose curve; as a rule, active = well fitted curve in the direction sought with a large enough effect; inconclusive = small, poorly fitted or top-dose-only effect, or another doubt; inactive = no such curve, though single readings can be large; an effect the other way counts as inactive or inconclusive.
SMILES,Pf growth 48h,Pf growth 96h,AMA1 RON2 block,HCV inhibitor,SARS PLpro yeast,NS1 function inh
COc1ccc(C(=O)NC2CCCCCC2)cc1OC1CCN(C(C)=O)CC1,-,?,-,-,-,-
COc1ccc(CN2CCC(CO)(CCOc3ccccc3)CC2)c(OC)c1C,3.7µM,-,-,?,-,-
COC(=O)c1cn(C(=O)c2cc(Cl)ccc2Cl)c2ccccc12,-,13µM,-,-,-,-
O=C(NCCCN1CCOCC1)c1cc2c(=O)[nH]c3ccccc3c2s1,-,?,-,-,-,-
Cc1nc2ccc(NC(=O)c3cc(S(=O)(=O)N4CCOCC4)ccc3C)cc2s1,.,9.3µM,-,?,-,-
CCOC(=O)c1nc(Nc2cc(C)cc(C)c2)c2ccccc2n1,?,?,-,?,-,-
CCOc1ccc(NC(=S)N(CCCN2CCOCC2)Cc2cn(C)c3ccccc23)cc1,?,?,?,10µM,-,-
CCOCCn1c(C(C)O)nc2ccccc21 (stereo not given),-,3.7µM,-,-,-,-
COc1ccc(/C=N/NC(=O)c2nc(-c3ccccc3)cc(-c3ccccc3)n2)cc1OC,?,2.33µM,-,?,-,-
O=C(CN(C1CCCCC1)C1CCCCC1)N1CCc2ccccc2C1,.,13.1µM,-,?,-,-
COC(=O)c1ccccc1-c1ccc(/C=N/Nc2nc(N3CCCC3)nc(N3CCCC3)n2)o1,?,?,-,11.2µM,-,-
O=c1cc(C(Cl)(Cl)Cl)oc2c1ccc1ccccc12,0.131µM,0.262µM,-,?,-,-
CC1=Nc2cc(C(=O)NCCCOC(C)C)ccc2Sc2ccc(C)cc21,7.38µM,-,-,-,-,.
CN(C)CCNC(=O)/C(=C/c1ccc(-c2ccc(Cl)cc2)o1)NC(=O)c1ccccc1,13µM,-,-,10µM,-,-
C/C=C1\C(=O)CC2C3CCC4=CC(=O)CC[C@]4(C)C3CC[C@]12C (stereo not given in full),.,.,.,.,.,-
Cn1c2ccccc2c(=O)c2ccc(C#CC3(O)CCCCC3)cc21,-,-,-,10µM,-,-
Cc1ccc(C(=O)N/C(=C\c2ccc(-c3ccccc3[N+](=O)[O-])o2)C(=O)NCCCN2CCOCC2)cc1,1.9µM,2.9µM,-,25µM,-,-
CC(C)(CCc1nc2ccccc2[nH]1)C(=O)O,.,.,.,.,.,-
Cc1cc(-c2ccc(C(C)C)c(S(=O)(=O)N3CCOc4ccccc43)c2)on1,15µM,-,-,?,-,-
COc1cccc(CN2CC(C(=O)NCCc3cn4cccnc4n3)CCC2=O)c1 (stereo not given),.,.,-,.,.,.
C1=C(CCNc2ncnc3nc[nH]c23)CCCC1,?,?,-,10µM,-,-
CCOC(=O)N/N=C/c1c(C)nn(-c2cccc(C(F)(F)F)c2)c1Cl,2.1µM,1.5µM,-[2.32 µM],2.2µM,-,-
COc1ccc(CNC(=O)Cc2cccs2)cc1,-,?,-,-,-,-
c1ccc(CCCNc2ncnc3nc[nH]c23)cc1,-,?,-,?,-,-
CC(=O)N1CCN(C(=O)c2oc3ccccc3c2C)CC1,-,-,-,-,-,-
SMILES,Pf growth 48h,Pf growth 96h,AMA1 RON2 block,HCV inhibitor,SARS PLpro yeast,NS1 function inh
CCCCCc1cc(=O)oc2c(C(CCN(CC)CC)c3ccc(N(C)C)cc3)c(OC)cc(OC)c12 (stereo not given),?,?,25.1µM,?,-,-
O=S(=O)(NCC(c1cccnc1)N1CCN(c2ccc(F)cc2)CC1)c1cccs1 (stereo not given),?,-,?,-,-,-
O=C(NCc1ccccc1)c1ccc(S(=O)(=O)N2CCCC2)cc1,.,?,-,.,-,-
C=Cc1cc(OC)c2c(c1)c(=O)oc1c2cc(OC)c2c(O)ccc(C3OC(C)C(O)C(C)(O)C3O)c21 (stereo not given),.,.,-,1µM,.,.
COc1cc(CNCCN2CCOCC2)ccc1OCc1c(Cl)cccc1Cl,?,-,.,?,-,-
O=C(/C=C/c1ccccc1)Nc1ccc(CN2CCOCC2)cc1,-,-,-,-,?,-
CCC(=O)O[C@@H]1CC(=O)O[C@H](C)CC=CC=C[C@@H](O)[C@H](C)C[C@H](CC=O)[C@H](O[C@H]2O[C@H](C)[C@@H](O[C@H]3C[C@@](C)(O)[C@@H](OC(=O)CC)[C@H](C)O3)[C@H](N(C)C)[C@H]2O)[C@H]1OC,?,0.828µM,.,.,-,-
Cc1ccc2oc(C(=O)N(C)CCC(O)c3ccccc3)c(C)c2c1 (stereo not given),-,?,-,-,-,-
CCCCn1c(SCC(=O)NCc2cccs2)nc2c1c(=O)n(C)c(=O)n2C,.,9.3µM,-,-,-,-
O=C(NCCc1ccccc1)c1cc(-c2ccncc2)nc2ccc(S(=O)(=O)N3CCOCC3)cc12,-,-,-,?,-,-
CCCN1CCc2c(sc3nc(SCC)n(-c4ccc(OC)cc4)c(=O)c23)C1,5.9µM,0.59µM,-,?,-,-
COc1ccc(NC(=O)C(=O)c2cn(CC(=O)N3CCOCC3)c3ccccc23)cc1OC,-,?,-,?,-,-
CC1=C(C(=O)Nc2ccccc2)C(c2ccc(C)o2)n2c(s/c(=C/c3ccccc3)c2=O)=N1 (stereo not given),.,?,-,-,-,-
CC(C)(C)NCC(O)CON=C1c2ccccc2-c2ccccc21 (stereo not given),?,?,-,25.1µM,-,-
Cc1cc2oc(=O)cc(CN3CCCCC3)c2cc1O,-,-,-,-,-,-
CC(C)(N)C(=O)N[C@@H]1C(=O)N2[C@@H]1SC(C)(C)[C@H]2C(=O)O,.,.,.,.,.,-
CCN(CC)c1ccc(-c2nc3cnccn3c2NC2CCCC2)cc1,?,?,-,31.6µM,-,-
Cc1cc2c(N=O)c(NO)ccc2[nH]1,3.7µM,-,-,?,-,-
CCN(C(=O)COC(=O)CCOc1ccc(C(C)(C)C)cc1)c1c(N)n(Cc2ccccc2)c(=O)[nH]c1=O,.,.,-,-,.,.
Cc1ncc(CO)c(/C=N/NC(=O)c2cc3c(s2)CCCC3)c1O,?,?,-,7.94µM,-,-
CCOC(=O)C1=C(C)Nc2nc(SCC)nn2C1c1ccc(OC)cc1 (stereo not given),-,13µM,-,-,-,-
CC(=O)c1ccc(OCCCC(=O)Nc2ccc(S(=O)(=O)N3CCOCC3)cc2)cc1,-,?,-,?,11.2µM,.
c1ccc2c(c1)nc(N1CCOCC1)c1ccccc12,?,-,-,?,-,.

# Screening data: PubChem, National Center for Advancing Translational Sciences (NCATS)
